# Target: pT7_6His-AlfaTag-HOXD13 (human, UniProt P35453 263-343)
# Experiment: PADIT-seq
# Conditions: dsDNA, one strand shown
# Sequence of pT7_6His-AlfaTag-HOXD13 (P35453 263-343): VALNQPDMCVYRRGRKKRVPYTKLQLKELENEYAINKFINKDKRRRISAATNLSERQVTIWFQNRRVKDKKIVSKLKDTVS
row,Sequence,binding signal
1,CTCGAGGATATCAAGATCTGGCCTCGGCTGATTAAAAGGAACCTCTAGCTAGCCGACTCACTATAGGGATAATCGCCCTGAGCAAAGACC,1.86 ± 0.0796 log2FC
2,CTCGAGGATATCAAGATCTGGCCTCGGCCTCGTAAAAGGAACCTCTAGCTAGCCGACTCACTATAGGGATAATCGCCCTGAGCAAAGACC,3.09 ± 0.0876 log2FC
3,CTCGAGGATATCAAGATCTGGCCTCGGCAAACCACGCGGAACCTCTAGCTAGCCGACTCACTATAGGGATAATCGCCCTGAGCAAAGACC,-0.989 ± 0.132 log2FC
4,CTCGAGGATATCAAGATCTGGCCTCGGCCTTTTAGCAGGAACCTCTAGCTAGCCGACTCACTATAGGGATAATCGCCCTGAGCAAAGACC,0.506 ± 0.084 log2FC
5,CTCGAGGATATCAAGATCTGGCCTCGGCCTTTTATCCGGAACCTCTAGCTAGCCGACTCACTATAGGGATAATCGCCCTGAGCAAAGACC,0.939 ± 0.078 log2FC
6,CTCGAGGATATCAAGATCTGGCCTCGGCAATTGGGCGGGAACCTCTAGCTAGCCGACTCACTATAGGGATAATCGCCCTGAGCAAAGACC,-0.563 ± 0.097 log2FC
7,CTCGAGGATATCAAGATCTGGCCTCGGCTTTTTACTTGGAACCTCTAGCTAGCCGACTCACTATAGGGATAATCGCCCTGAGCAAAGACC,1.32 ± 0.0895 log2FC
8,CTCGAGGATATCAAGATCTGGCCTCGGCGGCATAAAAGGAACCTCTAGCTAGCCGACTCACTATAGGGATAATCGCCCTGAGCAAAGACC,0.675 ± 0.0684 log2FC
9,CTCGAGGATATCAAGATCTGGCCTCGGCTCATTAAAAGGAACCTCTAGCTAGCCGACTCACTATAGGGATAATCGCCCTGAGCAAAGACC,2.97 ± 0.0761 log2FC
10,CTCGAGGATATCAAGATCTGGCCTCGGCTTCCTAAAAGGAACCTCTAGCTAGCCGACTCACTATAGGGATAATCGCCCTGAGCAAAGACC,-0.635 ± 0.152 log2FC
11,CTCGAGGATATCAAGATCTGGCCTCGGCAGTCCACGCGGAACCTCTAGCTAGCCGACTCACTATAGGGATAATCGCCCTGAGCAAAGACC,-0.993 ± 0.114 log2FC
12,CTCGAGGATATCAAGATCTGGCCTCGGCGGCCTAAAAGGAACCTCTAGCTAGCCGACTCACTATAGGGATAATCGCCCTGAGCAAAGACC,-0.691 ± 0.105 log2FC
13,CTCGAGGATATCAAGATCTGGCCTCGGCGTGCTAAAAGGAACCTCTAGCTAGCCGACTCACTATAGGGATAATCGCCCTGAGCAAAGACC,-0.142 ± 0.0902 log2FC
14,CTCGAGGATATCAAGATCTGGCCTCGGCATTTTAAACGGAACCTCTAGCTAGCCGACTCACTATAGGGATAATCGCCCTGAGCAAAGACC,1.29 ± 0.0911 log2FC
15,CTCGAGGATATCAAGATCTGGCCTCGGCTTTTTATTGGGAACCTCTAGCTAGCCGACTCACTATAGGGATAATCGCCCTGAGCAAAGACC,3.26 ± 0.0862 log2FC
16,CTCGAGGATATCAAGATCTGGCCTCGGCATTTTACCGGGAACCTCTAGCTAGCCGACTCACTATAGGGATAATCGCCCTGAGCAAAGACC,1.17 ± 0.0862 log2FC
17,CTCGAGGATATCAAGATCTGGCCTCGGCGACCTAAAAGGAACCTCTAGCTAGCCGACTCACTATAGGGATAATCGCCCTGAGCAAAGACC,-0.787 ± 0.0956 log2FC
18,CTCGAGGATATCAAGATCTGGCCTCGGCATTTTACACGGAACCTCTAGCTAGCCGACTCACTATAGGGATAATCGCCCTGAGCAAAGACC,2.19 ± 0.0742 log2FC
19,CTCGAGGATATCAAGATCTGGCCTCGGCATTTTAAATGGAACCTCTAGCTAGCCGACTCACTATAGGGATAATCGCCCTGAGCAAAGACC,1.82 ± 0.0848 log2FC
20,CTCGAGGATATCAAGATCTGGCCTCGGCGCCATAAAAGGAACCTCTAGCTAGCCGACTCACTATAGGGATAATCGCCCTGAGCAAAGACC,2.57 ± 0.0659 log2FC

row,Sequence,binding signal
1,CTCGAGGATATCAAGATCTGGCCTCGGCATTTTAGATGGAACCTCTAGCTAGCCGACTCACTATAGGGATAATCGCCCTGAGCAAAGACC,0.542 ± 0.096 log2FC
2,CTCGAGGATATCAAGATCTGGCCTCGGCGAAATAAAAGGAACCTCTAGCTAGCCGACTCACTATAGGGATAATCGCCCTGAGCAAAGACC,1.47 ± 0.0776 log2FC
3,CTCGAGGATATCAAGATCTGGCCTCGGCTTACTAAAAGGAACCTCTAGCTAGCCGACTCACTATAGGGATAATCGCCCTGAGCAAAGACC,0.214 ± 0.111 log2FC
4,CTCGAGGATATCAAGATCTGGCCTCGGCCGCACGCGCGGAACCTCTAGCTAGCCGACTCACTATAGGGATAATCGCCCTGAGCAAAGACC,-0.992 ± 0.148 log2FC
5,CTCGAGGATATCAAGATCTGGCCTCGGCTTTTTAGCAGGAACCTCTAGCTAGCCGACTCACTATAGGGATAATCGCCCTGAGCAAAGACC,0.699 ± 0.0959 log2FC
6,CTCGAGGATATCAAGATCTGGCCTCGGCCGCCCAGCAGGAACCTCTAGCTAGCCGACTCACTATAGGGATAATCGCCCTGAGCAAAGACC,-0.927 ± 0.127 log2FC
7,CTCGAGGATATCAAGATCTGGCCTCGGCCTACTAAAAGGAACCTCTAGCTAGCCGACTCACTATAGGGATAATCGCCCTGAGCAAAGACC,1.25 ± 0.0954 log2FC
8,CTCGAGGATATCAAGATCTGGCCTCGGCCGCTTACGCGGAACCTCTAGCTAGCCGACTCACTATAGGGATAATCGCCCTGAGCAAAGACC,-0.713 ± 0.125 log2FC
9,CTCGAGGATATCAAGATCTGGCCTCGGCTCCTTAAAAGGAACCTCTAGCTAGCCGACTCACTATAGGGATAATCGCCCTGAGCAAAGACC,1.08 ± 0.104 log2FC
10,CTCGAGGATATCAAGATCTGGCCTCGGCTTTTTACGAGGAACCTCTAGCTAGCCGACTCACTATAGGGATAATCGCCCTGAGCAAAGACC,3.37 ± 0.0866 log2FC
11,CTCGAGGATATCAAGATCTGGCCTCGGCTTTTTACGCGGAACCTCTAGCTAGCCGACTCACTATAGGGATAATCGCCCTGAGCAAAGACC,2.08 ± 0.0867 log2FC
12,CTCGAGGATATCAAGATCTGGCCTCGGCTTTTTAGATGGAACCTCTAGCTAGCCGACTCACTATAGGGATAATCGCCCTGAGCAAAGACC,0.28 ± 0.11 log2FC
13,CTCGAGGATATCAAGATCTGGCCTCGGCACGATAAAAGGAACCTCTAGCTAGCCGACTCACTATAGGGATAATCGCCCTGAGCAAAGACC,1.32 ± 0.0937 log2FC
14,CTCGAGGATATCAAGATCTGGCCTCGGCGTTTTATTAGGAACCTCTAGCTAGCCGACTCACTATAGGGATAATCGCCCTGAGCAAAGACC,3.19 ± 0.0762 log2FC
15,CTCGAGGATATCAAGATCTGGCCTCGGCCTTATAAAAGGAACCTCTAGCTAGCCGACTCACTATAGGGATAATCGCCCTGAGCAAAGACC,2.88 ± 0.0949 log2FC
16,CTCGAGGATATCAAGATCTGGCCTCGGCATTTTATTCGGAACCTCTAGCTAGCCGACTCACTATAGGGATAATCGCCCTGAGCAAAGACC,1.83 ± 0.0742 log2FC
17,CTCGAGGATATCAAGATCTGGCCTCGGCATGCCACGCGGAACCTCTAGCTAGCCGACTCACTATAGGGATAATCGCCCTGAGCAAAGACC,-1.08 ± 0.113 log2FC
18,CTCGAGGATATCAAGATCTGGCCTCGGCGGTGTAAAAGGAACCTCTAGCTAGCCGACTCACTATAGGGATAATCGCCCTGAGCAAAGACC,0.668 ± 0.0814 log2FC
19,CTCGAGGATATCAAGATCTGGCCTCGGCAGCATAAAAGGAACCTCTAGCTAGCCGACTCACTATAGGGATAATCGCCCTGAGCAAAGACC,0.863 ± 0.103 log2FC

# Source: paper doi:10.1101/2024.03.05.583629
